# Experiments:
# [1] = target: Tyrosine-protein kinase Lck (Homo sapiens) (UniProt P06239); settings: at 1 µM
# [2] = target: Tyrosine-protein kinase Lyn (Homo sapiens) (UniProt P07948); settings: at 1 µM
# [3] = target: Tyrosine-protein kinase Lyn (Homo sapiens) (UniProt P07948); settings: at 10 µM
# [4] = target: Mitogen-activated protein kinase 3 (Homo sapiens) (UniProt P27361); settings: at 1 µM
# [5] = target: Mitogen-activated protein kinase 3 (Homo sapiens) (UniProt P27361); settings: at 10 µM
# [6] = target: MAP kinase-activated protein kinase 2 (Homo sapiens) (UniProt P49137); settings: at 1 µM
# Sequence of MAP kinase-activated protein kinase 2 (Homo sapiens) (P49137 whole entry, looked up): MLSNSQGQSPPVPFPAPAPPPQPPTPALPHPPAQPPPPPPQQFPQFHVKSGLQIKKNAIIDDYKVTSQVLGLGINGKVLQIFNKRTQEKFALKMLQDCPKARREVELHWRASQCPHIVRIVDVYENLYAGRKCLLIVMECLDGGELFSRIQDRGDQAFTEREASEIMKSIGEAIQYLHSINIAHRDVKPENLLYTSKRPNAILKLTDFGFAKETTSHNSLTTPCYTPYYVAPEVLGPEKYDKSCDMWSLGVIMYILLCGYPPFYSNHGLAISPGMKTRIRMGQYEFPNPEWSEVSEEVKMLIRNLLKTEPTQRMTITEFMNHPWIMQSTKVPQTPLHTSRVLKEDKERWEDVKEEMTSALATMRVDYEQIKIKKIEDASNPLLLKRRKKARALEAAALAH
# [7] = target: Mitogen-activated protein kinase 1 (Homo sapiens) (UniProt P28482); settings: at 1 µM
# Sequence of Mitogen-activated protein kinase 1 (Homo sapiens) (P28482 whole entry): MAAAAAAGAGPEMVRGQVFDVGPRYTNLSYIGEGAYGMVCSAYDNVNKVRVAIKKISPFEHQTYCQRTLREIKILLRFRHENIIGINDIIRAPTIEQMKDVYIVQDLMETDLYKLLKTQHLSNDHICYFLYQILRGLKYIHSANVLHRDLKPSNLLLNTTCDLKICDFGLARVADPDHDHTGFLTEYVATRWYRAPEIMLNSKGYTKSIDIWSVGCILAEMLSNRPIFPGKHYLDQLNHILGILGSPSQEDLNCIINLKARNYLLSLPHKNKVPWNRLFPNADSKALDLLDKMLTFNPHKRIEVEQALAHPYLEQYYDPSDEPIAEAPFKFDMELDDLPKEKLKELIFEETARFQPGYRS
# [8] = target: Mitogen-activated protein kinase 1 (Homo sapiens) (UniProt P28482); settings: at 10 µM
# [9] = target: Tyrosine-protein kinase Lck (Homo sapiens) (UniProt P06239); settings: at 10 µM
# Sequence of Tyrosine-protein kinase Lyn (Homo sapiens) (P07948 2-512 limits assumed): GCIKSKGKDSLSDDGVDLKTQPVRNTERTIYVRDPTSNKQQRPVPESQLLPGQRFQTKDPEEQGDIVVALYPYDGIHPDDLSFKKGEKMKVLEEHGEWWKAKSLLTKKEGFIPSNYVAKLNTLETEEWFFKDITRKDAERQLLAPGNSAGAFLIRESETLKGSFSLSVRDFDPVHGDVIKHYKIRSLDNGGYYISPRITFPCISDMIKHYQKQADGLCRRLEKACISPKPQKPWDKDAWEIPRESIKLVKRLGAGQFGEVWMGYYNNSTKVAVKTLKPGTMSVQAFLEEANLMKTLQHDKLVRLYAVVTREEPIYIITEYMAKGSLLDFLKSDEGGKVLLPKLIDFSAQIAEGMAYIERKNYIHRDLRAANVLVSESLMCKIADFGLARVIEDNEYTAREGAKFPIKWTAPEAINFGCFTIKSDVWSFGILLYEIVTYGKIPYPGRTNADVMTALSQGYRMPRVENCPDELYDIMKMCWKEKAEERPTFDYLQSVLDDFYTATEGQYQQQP
# Sequence of Mitogen-activated protein kinase 3 (Homo sapiens) (P27361 whole entry): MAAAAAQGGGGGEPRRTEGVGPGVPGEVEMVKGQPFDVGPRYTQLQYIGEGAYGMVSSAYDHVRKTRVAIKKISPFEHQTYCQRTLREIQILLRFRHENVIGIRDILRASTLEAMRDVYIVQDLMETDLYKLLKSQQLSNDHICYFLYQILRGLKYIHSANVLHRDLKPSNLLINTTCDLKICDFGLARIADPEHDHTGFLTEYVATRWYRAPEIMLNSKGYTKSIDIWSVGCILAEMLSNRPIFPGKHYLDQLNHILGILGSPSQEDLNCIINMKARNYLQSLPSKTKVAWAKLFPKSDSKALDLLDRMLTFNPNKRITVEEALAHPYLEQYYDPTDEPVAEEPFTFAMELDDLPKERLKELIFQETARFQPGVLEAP
# Sequence of Tyrosine-protein kinase Lck (Homo sapiens) (P06239 2-509 limits assumed): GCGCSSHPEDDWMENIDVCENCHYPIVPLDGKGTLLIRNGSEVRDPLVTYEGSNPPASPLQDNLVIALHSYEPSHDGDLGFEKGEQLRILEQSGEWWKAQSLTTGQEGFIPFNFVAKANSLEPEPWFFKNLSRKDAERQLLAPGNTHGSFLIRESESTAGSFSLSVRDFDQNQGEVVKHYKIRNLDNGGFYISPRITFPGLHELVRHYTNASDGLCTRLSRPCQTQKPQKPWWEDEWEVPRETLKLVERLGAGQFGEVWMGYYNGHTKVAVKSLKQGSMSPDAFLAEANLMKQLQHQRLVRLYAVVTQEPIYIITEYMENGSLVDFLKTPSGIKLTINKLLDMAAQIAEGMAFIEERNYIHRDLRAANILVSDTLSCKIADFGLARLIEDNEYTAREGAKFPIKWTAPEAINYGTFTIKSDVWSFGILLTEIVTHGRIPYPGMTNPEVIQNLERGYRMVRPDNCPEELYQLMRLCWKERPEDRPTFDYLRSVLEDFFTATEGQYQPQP
compound,measurement,setting,value
CN([C@@H](Cc1ccc(OS(=O)(=O)c2cccc3cnccc23)cc1)C(=O)N1CCN(c2ccccc2)CC1)S(=O)(=O)c1cccc2cnccc12,residual activity,[1],113%
same,residual activity,[2],78%
same,residual activity,[3],59%
CC(C)(C)c1nc2c3ccc(F)cc3c3c(=O)[nH]ccc3c2[nH]1,residual activity,[2],65%
same,residual activity,[3],20%
same,residual activity,[4],47%
same,residual activity,[5],64%
same,residual activity,[6],79%
O=C(Nc1nc2ccccc2n1CCN1CCOCC1)c1cccc([N+](=O)[O-])c1,residual activity,[3],87%
O=c1c(-c2ccc(F)cc2)c(-c2ccncc2)[nH]n1-c1ccc(Cl)cc1,residual activity,[2],75%
same,residual activity,[3],38%
same,residual activity,[5],66%
same,residual activity,[7],122%
CCOC(=O)c1c(C)[nH]c(/C=C2\C(=O)Nc3ccccc32)c1C,residual activity,[2],50%
same,residual activity,[3],26%
same,residual activity,[4],81%
same,residual activity,[5],91%
same,residual activity,[7],100%
same,residual activity,[8],96%
Cn1c2ccccc2c2c3c(c4c5ccccc5n(CCC#N)c4c21)CNC3=O,residual activity,[2],21%
same,residual activity,[3],9%
same,residual activity,[4],52%
same,residual activity,[7],48%
same,residual activity,[8],44%
O=C1Cc2c([nH]c3ccc([N+](=O)[O-])cc23)-c2ccccc2N1,residual activity,[1],76%
same,residual activity,[9],45%
same,residual activity,[2],6%
same,residual activity,[3],5%
same,residual activity,[7],109%
same,residual activity,[6],69%
NC(=O)c1cccc(-c2cc(Nc3ccc(OC(F)(F)F)cc3)ncn2)c1,residual activity,[1],92%
same,residual activity,[9],91%
same,residual activity,[2],97%
same,residual activity,[3],82%

# — ChEMBL document CHEMBL2218924, “A broad activity screen in support of a chemogenomic map for kinase signalling research and drug discovery” (Biochem J, 2013)
